# Compound activity as filed in PubChem.
# mHtt clearance: compounds clearing mutant huntingtin protein; HeLa Exon1htt(103Q)mCFP, aggregate imaging; zero = plate's median compound well; actives 0.42% (n = 47,000); AID 853; inhibition, % at 1.5 µM;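 active means inhibition of aggregate fluorescence above about 70%, also judged a hit by eye on the cell image, limit read from the data, passing the limit was not always enough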;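 further: cells exposed to compound for three days before fixation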
# SKBR3 24h inh: SK-BR-3 proliferation inhibitors; viability, % at 10 µM; SK-BR-3 viability, CellTiter-Glo ATP luminescence, 24 h; hits give low values; AID 847; actives 0.47% (n = 41,000);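 active means viability at or below the median of all test compounds minus 3 SD, in both replicates if run twice, cut at about 45% in these data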;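 further: 100% = median untreated cell wells and 0% = median positive control drug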
# An asterisk follows results filed as active; i = inactive; / = no result shown. Only some compounds are listed: those with a hit (about 0.58% of all), similar ones and a draw of the others.
SMILES,mHtt clearance,SKBR3 24h inh
CCOC(=O)N1CCN(S(=O)(=O)c2ccc3c(c2)SCC(=O)N3)CC1,-22.6,/
COc1cccc(Nc2ncnc3ccccc23)c1,9.6,/
CN(C)CCNC(=O)C12CC3(C)CC(C)(CC(C)(C3)C1)C2,/,94.2
CC1CC(C)CN(C(=O)CCCn2c(=S)[nH]c3ccccc3c2=O)C1 (stereo not drawn),13.0,/
Cn1c(Cc2cccs2)nnc1SC/C=C/c1ccccc1,-2.1,/
COc1cc2c(C(=O)Nc3ccc4c(c3)OCO4)cn(CC(C)C)c(=O)c2cc1OC,/,89.0
CCN1C(=O)c2cccc3c(NC(=O)c4ccc(S(=O)(=O)N5CCOCC5)cc4)ccc1c23,71.7*,75.5
O=C(CSc1n[nH]c(=O)n1C1CC1)Nc1cc(Cl)ccc1Oc1ccccc1,84.2*,/
CCOc1ccc(-c2noc(-c3ccncc3)n2)cc1OCC,/,108.7
CCC(C)[C@@H](NC(=O)OC(C)(C)C)c1nnc(S(=O)(=O)Cc2cccc(C)c2)o1 (stereo partly drawn),18.3,20.8*
COc1ccc(OC)c(NC(=O)CSC2=C(C#N)C(c3ccco3)C3=C(CCCC3=O)N2)c1 (stereo not drawn),/,94.3
COc1ccc(-n2c(C)nc3cc(C(=O)N4CCOCC4)ccc32)cc1,/,79.9
Nn1c(=O)c2ccccc2n2c(SCc3ccccc3)nnc12,80.4*,90.6
CCn1cc(C(=O)Nc2nncs2)c(=O)c2cc(F)c(N3CCN(C(=O)c4ccco4)CC3)cc21,/,70.4
CC(=O)Nc1ccc2c(c1)nc(CCN1CCN(C)CC1)n2C,-10.0,98.0
Cc1cc(C)n(CC(O)CN2c3ccccc3Sc3ccccc32)n1 (stereo not drawn),15.0,/
CC1CCN(c2nc3c(c(=O)[nH]c(=O)n3C)n2CCSc2nc3ccccc3o2)CC1,/,92.1
CN(C)CCCN1c2ccccc2Sc2ccc(C(F)(F)F)cc21,/,105.0
O=C(CCCn1c(=S)[nH]c2ccccc2c1=O)N1CCCCC1,72.6*,/
COc1ccccc1C1NC(=O)NC(C)=C1C(C)=O (stereo not drawn),71.1*,/
COc1cccc(OC)c1C(=O)Nc1cccc(C(C)=O)c1,6.8,/
Cc1nc(SCC(=O)Nc2ccc3c(c2)OCCO3)c2oc3ccccc3c2n1,-50.9,/
Cc1c(NC(=O)c2cc(CC(C)C)on2)c(=O)n(-c2ccccc2)n1C,-2.1,/
COc1ccc(Cl)cc1C(=O)CSc1nc(N)cc(N)n1,61.9,99.6
CCOc1cc(C2/C(=C(/O)c3ccc(OC(C)C)cc3)C(=O)C(=O)N2CCCOC)ccc1O (stereo not drawn),-64.2,116.5
SMILES,mHtt clearance,SKBR3 24h inh
Cc1cc(-n2[nH]c(C)c(C)c2=O)nc(-c2ccccc2O)n1,/,39.5*
COc1ccc(-c2cc(C(F)(F)F)nc(SCC(=O)Nc3cc(C)on3)n2)cc1,-47.3,73.4
CCCCS(=O)(=O)/C=C\C=C/S(=O)(=O)CCCC,53.9,38.0*
COc1cc(NS(=O)(=O)c2ccc(C)cc2)c2ncccc2c1,/,77.1
O=C(OCC(=O)N1CCc2ccccc21)c1cccnc1,41.3,40.8*
CCC(=O)N1CCN(c2ccc(NC(=O)c3cc4ccccc4o3)cc2Cl)CC1,/,91.3
CN(C)c1nc(N(C)C)nc(N(C)C)n1,/,94.0
COc1ccc(C2c3c(oc4c(C)cc(C)cc4c3=O)C(=O)N2Cc2cccnc2)cc1OC (stereo not drawn),/,51.1
Cc1ccc(NC(=O)Cn2c(=O)n(CCCCC(=O)NCc3ccco3)c(=O)c3ccccc32)cc1,/,43.3*
c1cncc(-c2nnc(-c3cccnc3)nn2)c1,-53.3,35.3*
Clc1ccc(Cl)c(OCc2cc(-c3ccccc3Cl)on2)c1,2.3,/
CCOC(=O)C1(c2nc(N)cs2)COC(=O)C1 (stereo not drawn),/,99.8
O=C(CSc1nnc(-c2cccs2)o1)OC1CCCCC1,/,73.2
CC1CCN(c2nc3c(c(=O)[nH]c(=O)n3C)n2Cc2ccccc2Cl)CC1,-36.5,/
Nc1nc(SCC(=O)NCc2ccccc2)n[nH]1,-11.2,90.8
S=C1NCCOCCOCCOCCOCCNC(=S)NCCOCCOCCOCCOCCN1,77.7*,/
COc1cc(NS(=O)(=O)c2ccc(Br)cc2)c(OC)cc1NC(=O)c1ccco1,30.4,82.3
CN(C)c1nc(SCC#N)nc(N(C)C)n1,72.2*,94.7
CCOc1cc(-c2noc(-c3ccncc3)n2)cc(Br)c1OC,/,29.4*
CCCn1c2c(c(O)c(C(=O)NCCCN(CC)CC)c1=O)CCCC2,74.2*,/
CCCn1c(SCC(=O)Nc2cc(Cl)ccc2OC)n[nH]c1=O,-49.4,/
CCN1CCN(C(=O)c2sc3nc(C)nc(N4CCC(C)CC4)c3c2C)CC1,/,83.0
Cc1noc(C)c1CSCC(=O)OCC(=O)NC1CCCCC1,/,32.4*
CCCCC(CC)Cn1c2nc3ccccc3nc2c2c(=N)oc(C)nc21 (stereo not drawn),/,38.2*
O=C(N1CCOCC1)N1CCCC(c2nc(-c3cccs3)no2)C1 (stereo not drawn),50.1,/
SMILES,mHtt clearance,SKBR3 24h inh
Cc1cccc(/C=N\NC(=O)c2csnn2)c1,2.4,/
CC(=O)OCCNC(=O)c1cc2ccccc2oc1=O,-39.1,93.1
S=c1[nH]nc(-c2ccncc2)n1Cc1ccco1,23.9,83.6
NC(=O)c1cccnc1,/,87.8
CC(C)COC(=O)N1CC(O)CC1C(=O)O (stereo not drawn),/,95.2
O=C(N/N=C/c1ccccn1)c1ccco1,-11.5,/
COc1ccccc1C(=O)N1CCN(c2cccc(Cl)c2)CC1,/,40.2*
CC(=O)c1cc(-c2nc3ccccc3n2C)n(C)c1,71.3*,88.3
CCCc1cc(C(=O)Cc2ccc(F)cc2)c(O)cc1O,-42.0,16.2*
N#Cc1c(NC(=O)CSC2=NCCS2)sc2c1CCCC2,/,78.2
COc1ccc(S(=O)(=O)N2CCOCC2)cc1C(=O)Nc1cc(C)on1,-27.7,81.5
CCCn1c2c(c(O)c(C(=O)NC)c1=O)CCCC2,-19.6,88.2
Cc1ccccc1Cn1cc(NC(=O)c2nc3ncccn3n2)cn1,14.4,/
Cn1nc(-c2ccccc2)c2nc3ccccc3nc21,17.3,86.2
COc1ccc(C(=O)COC(=O)CSCc2c(C)noc2C)cc1OC,17.1,/
CCOC(=O)COc1ccc(S(=O)(=O)N2CCN(c3ccccc3F)CC2)cc1,82.0*,98.8
COc1ccc(-c2cc3nc4n(c(=O)c3s2)CCOC4)cc1,/,108.2
CCN(CC(=O)Nc1ccc2c(c1)OCCO2)c1nc(-c2cccnc2)nc2ccccc12,-2.8,/
CN(C)CCNC(=O)c1cc2ccccc2oc1=O,73.6*,86.7
CCOC(=O)N1CCN(S(=O)(=O)c2ccc3c(c2)OCC(=O)N3)CC1,70.7*,/
COc1cc(OC)c(OC)cc1C=NCC1(c2ccccc2)CCCC1,-6.9,/
CCc1cc(C(=O)Cc2ccc(F)cc2)c(O)cc1O,/,86.7
CCCCOC(=O)n1c(=O)oc2cc(S(=O)(=O)N3CCCCC3)ccc21,72.3*,78.5
O=C(CSc1ncnc2c1oc1ccccc12)Nc1ccc2c(c1)OCCO2,72.7*,55.8
O=C(Cc1cccs1)N1CCCC(c2nc3c(nnn3Cc3ccccc3Cl)c(=O)[nH]2)C1 (stereo not drawn),-1.6,/
COc1ccc(OC)c(-n2c(C)nc3cc(C(=O)O)ccc32)c1,73.5*,/
O=C(c1cccnc1)N1CCc2ccccc21,-69.6,/
